KCNQ2 inh: rat KCNQ2 potassium channel inhibitors, primary screen, cell-based, CHO-K1, FluxOR thallium flux, B-score; Potassium voltage-gated channel subfamily KQT member 2 (Rattus norvegicus), O88943; 20 min; stronger effect = lower value; B-score at 10 µM; hit rate 1.1% among 310,000; AID 2156, 2009;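 active = fluorescence ratio B-score at most minus 3 library SDs, with starting brightness B-score within 2 library SDs, cut at about -5.5 in these data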
Target sequence (O88943 whole entry, looked up): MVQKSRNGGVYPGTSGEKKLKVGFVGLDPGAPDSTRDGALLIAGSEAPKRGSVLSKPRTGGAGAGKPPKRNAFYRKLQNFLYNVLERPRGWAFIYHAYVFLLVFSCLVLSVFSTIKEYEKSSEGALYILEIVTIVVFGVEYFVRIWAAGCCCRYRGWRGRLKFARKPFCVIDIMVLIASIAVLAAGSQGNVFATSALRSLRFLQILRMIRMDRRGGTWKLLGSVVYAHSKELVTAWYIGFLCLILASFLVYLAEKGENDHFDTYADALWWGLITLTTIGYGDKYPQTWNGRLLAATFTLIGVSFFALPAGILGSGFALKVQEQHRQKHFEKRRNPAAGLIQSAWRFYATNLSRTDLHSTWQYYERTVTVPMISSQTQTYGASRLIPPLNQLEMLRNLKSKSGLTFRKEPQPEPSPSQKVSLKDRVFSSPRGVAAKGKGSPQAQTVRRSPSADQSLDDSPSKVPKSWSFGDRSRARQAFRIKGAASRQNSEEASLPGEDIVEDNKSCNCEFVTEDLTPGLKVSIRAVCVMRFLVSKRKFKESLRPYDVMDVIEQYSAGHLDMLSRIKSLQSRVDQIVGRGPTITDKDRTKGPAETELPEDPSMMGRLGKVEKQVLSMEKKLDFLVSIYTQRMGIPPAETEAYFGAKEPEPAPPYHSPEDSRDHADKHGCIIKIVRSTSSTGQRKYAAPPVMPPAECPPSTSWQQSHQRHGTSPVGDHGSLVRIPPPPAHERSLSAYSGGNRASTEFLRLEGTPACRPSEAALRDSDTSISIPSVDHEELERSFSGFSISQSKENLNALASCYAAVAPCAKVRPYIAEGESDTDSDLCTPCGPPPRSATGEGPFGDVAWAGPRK
KCNQ2 pot: potentiators of rat KCNQ2 potassium channel | Potassium voltage-gated channel subfamily KQT member 2 (Rattus norvegicus), O88943 | CHO-K1 KCNQ2, FluxOR thallium flux fluorescence; stronger effect = higher value | B-score at 10 µM | hit rate 0.54% among 310,000 | AID 2239, 2010;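 active = fluorescence ratio B-score at least 3 SD of library B-scores, with initial fluorescence B-score within 3 of them, cut at about 5.3 in these data; same plate scores as AID 2156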;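 also: B-score of peak minus minimum over baseline fluorescence ratio after K+ and Tl+ stimulus; positive B-score means potentiation of KCNQ2 with more thallium influx and brighter signal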
Kir21 confirm: mouse Kir2.1 channel blockers, retest, confirmation, cell-based, FluxOR thallium flux, duplicate; hit rate 41% among 2,300; Kir2.1-expressing cells, FluxOR thallium flux fluorescence; stronger effect = lower value; shares compounds with KCNQ2 pot; AID 2032, 2009; Tl flux remaining, % of negative control (stronger effect = lower value), % at 10 µM;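 active = Primary-screen hit whose thallium flux fell at least 3 control SD below untreated wells in both duplicates, with normal baseline fluorescence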
HEK293 ctr: counter-screen for Kir2.1 inhibitors: effect in parental HEK293 cells; AID 2105; hit rate 19% among 2,300; FluxOR signal as % of negative control (100 = no effect), % at 10 µM; FluxOR thallium flux fluorescence; 0% = unstimulated blank wells; shares compounds with KCNQ2 pot;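 active = dye signal at least 3 control SD above or below untreated wells in both duplicates, raw fluorescence within 3, either direction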;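 also: percent is based on the flux ratio of peak minus minimum fluorescence over baseline F0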
CHO-K1 Tl ctr: nonspecific thallium flux increase in parental CHO-K1, confirmation, counter-screen for KCNQ2 potentiator project, cell-based, FluxOR thallium flux, duplicate | hit rate 43% among 1,200 | shares compounds with KCNQ2 pot | parental CHO-K1 cells, FluxOR thallium flux fluorescence; zero = vehicle mean+3SD, 100% = vehicle-minus-blank window | activity increase over 3SD of controls, % at 10 µM;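 active = signal rise of at least 3 SD above the untreated control mean, in both duplicate wells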;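 also: counter screen of KCNQ2 potentiator hits so any rise reflects channel-independent effects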
KCNQ1 pot spec: human KCNQ1 channel potentiation off-target, confirmation, selectivity assay for KCNQ2 potentiator project, cell-based, CHO, FluxOR thallium flux. shares compounds with KCNQ2 pot. CHO KCNQ1 stable, FluxOR thallium flux fluorescence; beyond 3SD, as % of vehicle-control signal. activation over 3SD threshold, % at 10 µM. hit rate 28% among 1,200. AID 2283, 2010;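 active = fluorescence ratio rise of at least 3 SD of vehicle wells above their mean, in both replicate wells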
KCNQ2 pot conf: rat KCNQ2 channel potentiators, confirmation, cell-based, CHO, FluxOR thallium flux, duplicate | shares compounds with KCNQ2 pot | potentiation, less the hit threshold, % at 10 µM | CHO-KCNQ2 cells, FluxOR thallium flux fluorescence | AID 2287, 2010 | hit rate 68% among 1,200;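 active = fluorescence ratio rising 3 SD or more over the vehicle control mean in both replicates, plus primary screen hit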;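 also: peak minus minimum thallium fluorescence divided by baseline after K/Tl stimulus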
Kir2-1 sel: mouse Kir2.1 channel activation off-target, confirmation, selectivity assay for KCNQ2 potentiator project, cell-based, HEK293, FluxOR thallium flux. shares compounds with KCNQ2 pot. HEK293 Kir2.1, FluxOR thallium flux fluorescence. activity over 3SD threshold, % at 10 µM. hit rate 2% among 1,200. AID 2345, 2010;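 active = fluorescence ratio rise of at least 3 SD above the vehicle-control mean, seen in both replicates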
KCNQ2 W236L MoA: potentiators of retigabine-insensitive KCNQ2 W236L, mechanism study for KCNQ2 potentiator project, cell-based, rat KCNQ2 W236L, CHO, automated patch clamp; hit rate 10% among 940; automated patch clamp current; current increase over 3SD of negative controls (%), stronger effect = higher value, % at 25 µM; AID 2558, 2010; shares compounds with KCNQ2 pot;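 active = current increase at least 3 SD of the untreated controls above them in both duplicate recordings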
A number is an active result; i = inactive; nt = no result given. In the library only some 1.6% were active in any assay of this set; here they are far more common.

SMILES	KCNQ2 inh	KCNQ2 pot	Kir21 confirm	HEK293 ctr	others
CCn1nc(C(=O)Nc2ccc3nc(C)sc3c2)c2ccccc2c1=O	i	i	nt	nt
COc1ccc(NC(=O)CSCC(=O)Nc2ccccc2N2CCCC2)cc1	i	i	nt	nt
S=c1[nH]nc(-c2cc(-c3ccccn3)nc3ccccc23)o1	i	i	nt	nt
COC(=O)c1cc(=O)n(Cc2ccc3c(c2)OCO3)c(=Nc2ccc(F)cc2)s1	i	nt	nt	nt
Cc1cc(Cl)c2oc(C(=O)N(C)Cc3nccn3C)c(C)c2c1	i	nt	nt	nt
Cc1ccc(CN2CCNC(=O)C2CC(=O)N(C)C2CCOCC2)cc1 (configuration not stated)	i	i	nt	nt
COC(=O)c1sccc1NC(=S)NCc1ccc(Cl)cc1	i	7.23	i	212.5%	CHO-K1 Tl ctr=2.7;KCNQ1 pot spec=i;KCNQ2 pot conf=38.5;Kir2-1 sel=i;KCNQ2 W236L MoA=i
COc1ccccc1/C=C/C=N/n1c(-c2ccc(Cl)cc2)n[nH]c1=S	i	i	nt	nt
O=C(CSCc1c(F)cccc1Cl)NCCSCc1ccco1	i	nt	nt	nt
COc1ccc(S(=O)(=O)N2CCCCCC2)cc1C(=O)N(C)Cc1ccc(C)cc1	i	nt	nt	nt
Cc1nc(SCC(=O)c2cccs2)c2oc3ccccc3c2n1	i	6.05	i	i	CHO-K1 Tl ctr=i;KCNQ1 pot spec=i;KCNQ2 pot conf=i;Kir2-1 sel=i;KCNQ2 W236L MoA=i
CCN(c1ccccc1)S(=O)(=O)c1ccc(F)cc1	i	nt	54%	i
Cc1cc(C)n(CC(=O)N/N=C/c2cc(Br)cc([N+](=O)[O-])c2O)n1	i	6.9	i	65%	CHO-K1 Tl ctr=i;KCNQ1 pot spec=i;KCNQ2 pot conf=40;Kir2-1 sel=i;KCNQ2 W236L MoA=i
CC(/C=N/NC(=O)c1ccccc1F)c1ccccc1 (configuration not stated)	i	i	nt	nt
Cc1ccc(NC(=O)c2ccc3c(c2)C(=O)N(c2cc(C)ccc2C)C3=O)nc1	i	i	nt	nt
O=C(NN1C(=O)C2C(c3ccccc3)C=CC(c3ccccc3)C2C1=O)c1ccncc1 (configuration not stated)	i	6.5	i	i	CHO-K1 Tl ctr=i;KCNQ1 pot spec=i;KCNQ2 pot conf=72;Kir2-1 sel=i;KCNQ2 W236L MoA=i
Nc1ncc(Br)cc1S(=O)(=O)NCCc1ccccc1	i	nt	nt	nt
O=C(CNS(=O)(=O)c1ccc(Br)cc1)Nc1ccc2c(c1)OCCO2	i	nt	nt	nt
CCOC(=O)NC(=S)Nc1ccc(C(C)(C)C)cc1	i	10.2	i	i	CHO-K1 Tl ctr=i;KCNQ1 pot spec=i;KCNQ2 pot conf=26.3;Kir2-1 sel=i;KCNQ2 W236L MoA=i
COc1ccccc1N1CCN(C(=O)NCc2cccc(C(F)(F)F)c2)CC1	i	6.99	i	i	CHO-K1 Tl ctr=i;KCNQ1 pot spec=i;KCNQ2 pot conf=i;Kir2-1 sel=i;KCNQ2 W236L MoA=i
COc1ccc(NC(=O)C(OC(=O)c2cnccn2)c2ccccc2)cc1Cl (configuration not stated)	i	nt	nt	nt
Brc1ccc(CNc2cc3c(cc2Br)OCCO3)cc1	i	i	nt	nt
O=C(Nc1sc2c(c1C(=O)O)CCCCC2)c1ccccc1	i	i	nt	nt
O=C(CSc1cccc[n+]1[O-])N1CCCc2ccccc21	i	15	i	i	CHO-K1 Tl ctr=i;KCNQ1 pot spec=1.2;KCNQ2 pot conf=i;Kir2-1 sel=i
COC(=O)c1ccc(N2C(=O)Nc3ccccc3N2O)cc1	i	i	nt	nt
O=C(/C=C/c1cn(-c2ccccc2)nc1-c1cccnc1)N1CCCCC1	i	nt	nt	nt

Bioassay records: PubChem, Johns Hopkins Ion Channel Center
